# In the library only some 1.6% were active in any assay of this set; here they are far more common.
# KCNQ2 pot: enhances the rat KCNQ2 potassium channel. O88943. CHO-K1 KCNQ2, FluxOR thallium flux fluorescence; active compounds read high. B-score at 10 µM. 310,000 tested, 0.54% active;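 active means fluorescence ratio B-score at least 3 SD of library B-scores, with initial fluorescence B-score within 3 of them, cut at about 5.3 in these data; same plate scores as AID 2156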;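 further: B-score of peak minus minimum over baseline fluorescence ratio after K+ and Tl+ stimulus; positive B-score means potentiation of KCNQ2 with more thallium influx and brighter signal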
# Target sequence (O88943 whole entry, looked up): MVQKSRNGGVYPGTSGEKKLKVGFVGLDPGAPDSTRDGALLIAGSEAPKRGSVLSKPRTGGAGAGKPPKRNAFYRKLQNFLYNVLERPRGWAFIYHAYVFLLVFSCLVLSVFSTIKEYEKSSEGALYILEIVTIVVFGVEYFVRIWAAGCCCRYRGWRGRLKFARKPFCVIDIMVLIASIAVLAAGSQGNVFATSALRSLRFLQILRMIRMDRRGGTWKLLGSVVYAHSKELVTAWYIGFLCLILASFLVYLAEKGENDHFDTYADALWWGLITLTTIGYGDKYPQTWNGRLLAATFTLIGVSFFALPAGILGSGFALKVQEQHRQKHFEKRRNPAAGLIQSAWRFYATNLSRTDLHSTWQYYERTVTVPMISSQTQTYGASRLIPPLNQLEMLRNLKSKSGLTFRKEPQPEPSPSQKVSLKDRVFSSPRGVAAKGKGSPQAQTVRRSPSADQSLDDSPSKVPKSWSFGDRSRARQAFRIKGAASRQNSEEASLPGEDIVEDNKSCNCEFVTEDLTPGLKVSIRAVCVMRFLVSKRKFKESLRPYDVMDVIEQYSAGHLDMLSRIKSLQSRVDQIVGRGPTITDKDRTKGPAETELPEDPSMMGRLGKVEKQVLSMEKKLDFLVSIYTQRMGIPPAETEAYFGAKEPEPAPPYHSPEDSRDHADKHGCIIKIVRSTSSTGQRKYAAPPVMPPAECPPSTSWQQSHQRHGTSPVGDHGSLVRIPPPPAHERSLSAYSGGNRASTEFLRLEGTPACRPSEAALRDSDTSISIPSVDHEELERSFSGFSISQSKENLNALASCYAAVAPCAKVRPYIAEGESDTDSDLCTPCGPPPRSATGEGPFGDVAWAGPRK
# KCNQ2 inh: blocks the rat KCNQ2 potassium channel. 310,000 tested, 1.1% active. CHO-K1 KCNQ2, FluxOR thallium flux, 20 min; active compounds read low. B-score at 10 µM. O88943;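 active means fluorescence ratio B-score at most minus 3 library SDs, with starting brightness B-score within 2 library SDs, cut at about -5.5 in these data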
# KCNQ2 block conf: confirmation of rat KCNQ2 potassium channel inhibitors. shares compounds with KCNQ2 inh. KCNQ2-expressing cells, thallium flux, inhibition; active compounds read low. activity change, negative = inhibition, % at 10 µM. 1,000 tested, 57% active. AID 493025;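 further: 0% = vehicle wells and values are ratio percent relative to vehicle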
# KCNQ1 spec: selectivity of KCNQ2 inhibitors against human KCNQ1; 1,000 tested, 15% active; KCNQ1-expressing cells, FluxOR thallium flux fluorescence; active compounds read low; AID 493026; shares compounds with KCNQ2 inh; activity change, negative = inhibition, % at 10 µM;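 active means activity change at least 3 SD of negative controls below their mean in both duplicate wells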;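 further: CHO cells stably transfected with KCNQ1 and depolarized by potassium stimulus; peak minus minimum fluorescence over baseline after thallium addition; 0% = vehicle negative control and -100% = blank without thallium stimulus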
# CHO Tl ctr: counter-screen for KCNQ2 inhibitors: effect in parental CHO cells | shares compounds with KCNQ2 inh | thallium flux counter-screen; active compounds read low | activity change, % at 10 µM | 1,000 tested, 14% active | AID 493029;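 further: 0% = vehicle negative controls with stimulus buffer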
# KCNQ2 patch conf: blocks rat KCNQ2 current in automated patch clamp | KCNQ2-expressing cells | AID 588531 | shares compounds with KCNQ2 inh | calls only at 10 µM | 550 tested, 49% active
# Numbers without * were called inactive; i = inactive; . = not tested or not shown; + = active, no number. Unless noted, how the calls were made is not given here.
SMILES,KCNQ2 pot,KCNQ2 inh,KCNQ2 block conf,KCNQ1 spec,CHO Tl ctr,KCNQ2 patch conf
COc1ccc(O)c(C(=O)c2cnn(C(=O)c3cccc(S(=O)(=O)N4CCOCC4)c3)c2)c1,.,i,.,.,.,.
O=C(OCC(=O)N1CCN(C(=O)c2ccco2)CC1)c1cc(-c2ccccc2)nc2ccccc12,.,i,.,.,.,.
COCCN(C(=O)Cc1cccs1)C(C(=O)NCc1ccc(OC)cc1)c1ccc(C(C)C)cc1 (stereo not given),-8.57,-8.57*,-35.0%*,i,i,+
CCNC1CCS(=O)(=O)C1 (stereo not given),.,i,.,.,.,.
NC(=O)CSc1nc2c(c(=O)n1-c1ccccc1)C1(CCCCC1)Cc1ccccc1-2,0.74,i,.,.,.,.
O=C(CN(Cc1ccccc1)C(=O)c1cc2c(s1)CCC2)NCc1cccs1,.,i,.,.,.,.
CC1CCCCN1C(=O)CN1CCC(c2nc3ccc(Cl)cc3[nH]2)CC1 (stereo not given),.,i,.,.,.,.
Cc1cc(C)n(-c2nc3ccccc3c(=O)n2OCc2ccc(Cl)cc2)n1,-7.63,-7.63*,i,i,i,.
CCCSCCCNC(=O)c1ccc(NC(=O)C2=CSCCO2)cc1,0.18,i,.,.,.,.
CCCNc1c(NS(=O)(=O)c2ccc3c(c2)CCCC3)c(=O)oc2ccccc12,.,i,.,.,.,.
COc1ccc(CC(=O)Nc2cccc(-c3nnc(-c4ccc(C)cc4)o3)c2)cc1OC,.,i,.,.,.,.
Cc1c(C(=O)Oc2cccc3ccccc23)cnn1-c1ccccc1,-9.3,-9.3*,i,i,i,.
O=C(/C=C/c1ccccc1Cl)N(c1ccccn1)C1CCCCC1,-7.44,-7.44*,i,i,i,.
Cc1[nH]c2ccccc2c1C(=O)C(=O)NCc1ccncc1,0.02,i,.,.,.,.
CCOC(=O)C1=NNC(C(=O)c2ccccc2)C1c1ccc(Cl)cc1 (stereo not given),-8.81,-8.81*,-17.5%*,i,i,i
COc1cc(OC)cc(C(=O)Nn2cc(C(=O)Nc3ccccc3F)c3ccccc3c2=O)c1,-7.14,-7.14*,i,i,i,.
CCN(Cc1ccccc1)C(c1ccc(C)cc1)c1nnnn1C(C)(C)CC (stereo not given),-8.77,-8.77*,-28.0%*,i,i,i
COc1cc(C(=O)NCC(c2cccs2)N2CCc3ccccc32)cc(OC)c1OC (stereo not given),-8.68,-8.68*,i,i,i,.
C=CCN(CC=C)C(=O)c1ccccc1NC(=O)c1ccccc1C,.,i,.,.,.,.
CCN(CC)CC(=O)NC12CC3CC(CC(C3)C1)C2,.,i,.,.,.,.
COc1ccc(Cc2nnc(SCC(=O)Nc3ccc(N4CCOCC4)cc3)n2C)cc1,1.24,i,.,.,.,.
Cc1nn(C(C)C(=O)NCc2ccccc2Cl)c(=O)c2c1sc1ccccc12 (stereo not given),-7.8,-7.8*,-31.5%*,i,i,+
NS(=O)(=O)c1ccc(CCNCc2ccccc2OCc2ccc(F)cc2)cc1,0.56,i,.,.,.,.
CCOC(=O)c1c(NC(=S)NNS(=O)(=O)c2ccc(Br)cc2)sc2c1CCCCC2,1.92,i,.,.,.,.
O=C(Sc1nnc(-c2ccccc2)o1)N1c2ccccc2Sc2ccccc21,-6.84,-6.84*,i,i,i,.
SMILES,KCNQ2 pot,KCNQ2 inh,KCNQ2 block conf,KCNQ1 spec,CHO Tl ctr,KCNQ2 patch conf
COc1ccc(NC(=O)CN2C(=O)NC(C)(c3ccccc3)C2=O)cc1Cl (stereo not given),.,i,.,.,.,.
N#CC1(c2ccccc2)CCC(=O)N1Cc1ccccc1 (stereo not given),0.6,i,.,.,.,.
Cc1csc(-c2cnn(-c3ccccc3)c2NC(=O)c2ccc(C(F)(F)F)cc2)n1,-5.91,-5.91*,.,.,.,.
CC(C)C[C@H](NC(=O)NC1CCCc2ccccc21)C(=O)O (stereo not given in full),.,i,.,.,.,.
CCc1cccc(C)c1NC(=O)C1CCCN1C(=O)NCc1ccccc1 (stereo not given),.,i,.,.,.,.
COc1ccc(-c2nc3ccccn3c2NCc2ccc3c(c2)OCO3)cc1,-8.4,-8.4*,i,i,i,.
COc1ccc(-c2c[n+]3c4n2CCCCC4=C(c2ccc(Br)cc2)C3)cc1,-8.68,-8.68*,-33.0%*,i,i,i
CS(=O)(=O)N(CC(=O)Nc1ccccc1-c1ccccc1)c1ccccc1,.,i,.,.,.,.
O=C(COc1ccccc1)NCc1ccccc1,0.27,i,.,.,.,.
CCCCn1c(N)c(N(CCOC)C(=O)c2ccc3c(c2)C(=O)N(c2cc(C)ccc2C)C3=O)c(=O)[nH]c1=O,0.96,i,.,.,.,.
CCCCN(CC)C(=O)c1ccc(-c2ccccc2)cc1,-6.79,-6.79*,-26.0%*,i,i,i
COc1ccc(Cl)cc1NC(=O)C(C)N(C)Cc1ccc(C(F)(F)F)cc1 (stereo not given),-6.81,-6.81*,-45.0%*,-52.5%*,-39.0%*,i
Cc1ccc(-c2cc(C(=O)N3CCCc4ccccc43)c3ccccc3n2)cc1,-6.86,-6.86*,i,i,i,.
O=C(COC(=O)c1cc(-c2ccco2)nc2ccccc12)NCc1ccccc1,-6.91,-6.91*,i,i,i,.
O=C(CN1C(=O)NC2(CCCC2)C1=O)OCc1ccc(Cl)c(Cl)c1,0.62,i,.,.,.,.
Cc1[nH]c2ccccc2c1C(=O)C(=O)N1CCCc2ccccc21,.,i,.,.,.,.
CC1CCCCN1S(=O)(=O)c1ccc2c(c1)C(C)(C)C(=O)N2C (stereo not given),0.88,i,.,.,.,.
CCOc1ccc2oc(C(=O)N3CCN(c4ccccc4OCC)CC3)c(C)c2c1,-9.78,-9.78*,i,i,i,.
COC(=O)Nc1ccc(S(=O)(=O)NC2CCCCC2)cc1,0.8,i,.,.,.,.
CC(Sc1nnc(-c2cccs2)n1Cc1ccccc1)C(=O)NCc1ccc2c(c1)OCO2 (stereo not given),-9.78,-9.78*,i,i,i,.
c1ccc(C2=Nn3c(nnc3-c3ccco3)SC2)cc1,0.34,i,.,.,.,.
CC(=O)c1ccc(S(=O)(=O)N2CCCc3ccccc32)cc1,.,i,.,.,.,.
Cc1ccccc1CNC(=O)Cn1cnc(S(=O)(=O)N2CCCC2)c1,0.6,i,.,.,.,.
COc1ccc(NC(=O)CSc2nnnn2C2CCCCC2)cc1,.,i,.,.,.,.
Cc1ccc(C(=O)Nc2cccc(C(=O)O)c2)cc1,1.5,i,.,.,.,.
CN(C)/C=C/C(=O)c1ccc([N+](=O)[O-])c(CS(=O)(=O)c2ccc(Cl)cc2)c1,.,i,.,.,.,.
COc1ccc(CNC(=O)CN(Cc2ccc(Cl)cc2)S(=O)(=O)c2ccccc2)cc1,-7.45,-7.45*,-29.5%*,i,i,i
O=C(Nc1ccc(N2CCOCC2)cc1)Nc1ccc(Cl)c(Cl)c1,-6.6,-6.6*,-28.0%*,i,i,i
O=C(Nc1ccc(N2CCOCC2)cc1N1CCOCC1)c1ncoc1-c1cccc(F)c1,.,i,.,.,.,.

# Source: PubChem
